In all, about 5,500 compounds went through this assay and about 2,000 (36%) were called active. Roughly 18% stayed inconclusive and do not appear here. Some of the results follow. Unmarked numbers belong to inactive results. Rule as the data show it: active = normalized growth mostly below about 0.91 (no sharp cut-off); inconclusive = no clear call, values can overlap the other calls; inactive = mostly above about 0.92.
Assay: chemical genetic growth profiling, strain panel (AID 1159580);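 also: tested at 20 µM; growth read once vehicle control cultures reached saturation at 30 °C; 1 = growth at the plate median or of vehicle wells; lower values mean less growth of the strain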
Details: S. cerevisiae deletion strains, growth OD
[1] = locus YAL013W, strain DEP1, hits give low values
[2] = locus YBR229C, strain ROT2, hits give low values
[3] = locus YDL101C, strain DUN1, hits give low values
[4] = locus YDR150W, strain NUM1, hits give low values
[5] = locus YEL061C, strain CIN8, hits give low values
[6] = locus YHR030C, strain SLT2, hits give low values
[7] = locus YJR043C, strain POL32, hits give low values
[8] = locus YJR075W, strain HOC1, hits give low values
[9] = locus YLR039C, strain RIC1, hits give low values
[10] = locus YLR262C, strain YPT6, hits give low values
[11] = locus YMR263W, strain SAP30, hits give low values
[12] = locus YMR307W, strain GAS1, hits give low values
[13] = locus YNL322C, strain KRE1, hits give low values
[14] = locus YPL055C, strain LGE1, hits give low values
[15] = locus YJL095W, strain BCK1, hits give low values
[16] = locus YOR061W, strain CKA2, hits give low values

## O=C(CSc1ccc(C(F)(F)F)cn1)N1CCc2c([nH]c3ccccc23)C1C(F)(F)F (stereo unspecified)
[1]
  normalized growth: 1
[2]
  normalized growth: 0.995
Locus YCL061C, strain MRC1, hits give low values
  normalized growth: 1.01
[3]
  normalized growth: 1
[4]
  normalized growth: 1.02
[5]
  normalized growth: 0.959
Locus YGR078C, strain PAC10, hits give low values
  normalized growth: 0.984
[6]
  normalized growth: 1.01
Locus YHR087W, strain rtc3, hits give low values
  normalized growth: 0.974
Locus YJL187C, strain SWE1, hits give low values
  normalized growth: 1.02
[7]
  normalized growth: 1.01
[8]
  normalized growth: 0.965
[9]
  normalized growth: 0.999
Locus YLR058C, strain SHM2 (second series), hits give low values
  normalized growth: 1.01
Locus YLR085C, strain ARP6, hits give low values
  normalized growth: 1
[10]
  normalized growth: 0.982
Locus YML094W, strain GIM5, hits give low values
  normalized growth: 0.997
Locus YMR219W, strain ESC1, hits give low values
  normalized growth: 1.01
[11]
  normalized growth: 1.01
[12]
  normalized growth: 0.935
Locus YNL153C, strain GIM3, hits give low values
  normalized growth: 0.998
Locus YNL298W, strain CLA4 (second series), hits give low values
  normalized growth: 1.01
[13]
  normalized growth: 0.991
Locus YNR030W, strain Alg12, hits give low values
  normalized growth: 0.916
Locus YOL006C, strain TOP1, hits give low values
  normalized growth: 1.08
[14]
  normalized growth: 0.954
Locus YPL241C, strain CIN2, hits give low values
  normalized growth: 0.936
Locus YPR135W, strain CTF4, hits give low values
  normalized growth: 0.907

## O=C(O)C1C(O)CCC2CN3CCc4c([nH]c5ccccc45)C3CC21 (stereo unspecified)
[1]
  normalized growth: 1.03
Locus YBR021W, strain FUR4, hits give low values
  normalized growth: 0.972
[2]
  normalized growth: 1
Locus YCL029C, strain bik1, hits give low values
  normalized growth: 1.03
Locus YDL035C, strain GPR1, hits give low values
  normalized growth: 1
Locus YDL074C, strain BRE1, hits give low values
  normalized growth: 1.02
[3]
  normalized growth: 1.02
Locus YDL185W, strain tfp1, hits give low values
  normalized growth: 1.01
Locus YDL192W, strain arf1, hits give low values
  normalized growth: 1
Locus YDR101C, strain arx1, hits give low values
  normalized growth: 1.01
[4]
  normalized growth: 1.01
Locus YDR162C, strain NBP2, hits give low values
  normalized growth: 1.03
Locus YDR318W, strain mcm21, hits give low values
  normalized growth: 1
Locus YDR388W, hits give low values
  normalized growth: 1.01
Locus YDR502C, strain sam2, hits give low values
  normalized growth: 1.02
[5]
  normalized growth: 1.01
Locus YER110C, hits give low values
  normalized growth: 1.02
Locus YER155C, strain BEM2, hits give low values
  normalized growth: 1.02
Locus YER167W, strain BCK2, hits give low values
  normalized growth: 1.02
Locus YGL078C, strain dbp3, hits give low values
  normalized growth: 1.01
Locus YGL086W, strain mad1, hits give low values
  normalized growth: 1.02
Locus YGL248W, strain PDE1, hits give low values
  normalized growth: 1.01
Locus YGR135W, strain pre9, hits give low values
  normalized growth: 0.996
Locus YGR252W, strain gcn5, hits give low values
  normalized growth: 0.951
[6]
  normalized growth: 1.01
Locus YHR079C, strain IRE1 (second series), hits give low values
  normalized growth: 1.01
Locus YHR094C, strain hxt1, hits give low values
  normalized growth: 1.02
Locus YHR129C, strain ARP1, hits give low values
  normalized growth: 1.01
Locus YHR200W, strain rpn10, hits give low values
  normalized growth: 1.02
Locus YIL066C, strain RNR3, hits give low values
  normalized growth: 1.01
Locus YIL073C, strain SPO22, hits give low values
  normalized growth: 0.988
Locus YIL125W, strain kgd1, hits give low values
  normalized growth: 1.01
Locus YIR030C, strain dcg1, hits give low values
  normalized growth: 1.01
[15]
  normalized growth: 1.03
Locus YJL134W, strain LCB3, hits give low values
  normalized growth: 1.02
Locus YJL168C, strain set2, hits give low values
  normalized growth: 1.01
Locus YJL187C, strain SWE1 (second series), hits give low values
  normalized growth: 1.01
[7]
  normalized growth: 1.02
[8]
  normalized growth: 1.04
Locus YKL009W, strain mrt4, hits give low values
  normalized growth: 1.03
Locus YKL068W, hits give low values
  normalized growth: 1.01
Locus YKL085W, strain MDH1 (second series), hits give low values
  normalized growth: 0.998
Locus YKL085W, strain MDH1, hits give low values
  normalized growth: 0.998
Locus YKR001C, strain vps1, hits give low values
  normalized growth: 1.01
[9]
  normalized growth: 1.06
Locus YLR058C, strain SHM2, hits give low values
  normalized growth: 1.01
Locus YLR102C, strain apc9, hits give low values
  normalized growth: 1.02
[10]
  normalized growth: 1.06
Locus YLR268W, strain sec22, hits give low values
  normalized growth: 1.03
Locus YLR330W, strain CHS5, hits give low values
  normalized growth: 1.01
Locus YLR342W, strain FKS1 (second series), hits give low values
  normalized growth: 1.05
Locus YLR371W, strain rom2, hits give low values
  normalized growth: 1.02
Locus YLR418C, strain cdc73, hits give low values
  normalized growth: 0.986
Locus YML016C, strain PPZ1, hits give low values
  normalized growth: 1.01
Locus YML032C, strain rad52, hits give low values
  normalized growth: 1.01
Locus YML124C, strain tub3, hits give low values
  normalized growth: 1.01
Locus YMR078C, strain ctf18, hits give low values
  normalized growth: 1.01
Locus YMR223W, strain ubp8, hits give low values
  normalized growth: 0.988
[11]
  normalized growth: 1.03
[12]
  normalized growth: 1.02
Locus YNL067W, strain RPL9B, hits give low values
  normalized growth: 1.03
Locus YNL233W, strain BNI4, hits give low values
  normalized growth: 1.02
Locus YNL250W, strain rad50, hits give low values
  normalized growth: 1.02
Locus YNL271C, strain bni1, hits give low values
  normalized growth: 1.01
Locus YNL298W, strain CLA4, hits give low values
  normalized growth: 1.02
Locus YNL307C, strain MCK1, hits give low values
  normalized growth: 1.02
[13]
  normalized growth: 1.01
Locus YNR052C, strain pop2, hits give low values
  normalized growth: 1
Locus YOL012C, strain htz1
  normalized growth: 1.58
Locus YOL147C, strain pex11, hits give low values
  normalized growth: 1.02
[16]
  normalized growth: 1.01
Locus YOR069W, strain VPS5, hits give low values
  normalized growth: 1.01
Locus YOR136W, strain idh2, hits give low values
  normalized growth: 1.02
Locus YOR144C, strain elg1, hits give low values
  normalized growth: 1.01
Locus YOR184W, strain ser1, hits give low values
  normalized growth: 1.03
Locus YOR316C, strain cot1, hits give low values
  normalized growth: 1.02
[14]
  normalized growth: 1.03
Locus YPR119W, strain clb2, hits give low values
  normalized growth: 1.01
Locus YPR141C, strain kar3, hits give low values
  normalized growth: 1.01
Locus YPR163C, strain tif3, hits give low values
  normalized growth: 1.01
Locus YPR167C, strain met16, hits give low values
  normalized growth: 0.999
Strain wtn01, hits give low values
  normalized growth: 1.02

## Cc1ccccc1C(=O)N1CCc2c([nH]c3ccccc23)C1C(F)(F)F (stereo unspecified)
Locus YAR019C, strain CDC15, hits give low values
  normalized growth: 0.982
Locus YBL105C, strain PKC1, hits give low values
  normalized growth: 0.985
Locus YBR135W, strain CKS1, hits give low values
  normalized growth: 0.986
Locus YBR136W, strain MEC1, hits give low values
  normalized growth: 0.968
Locus YBR160W, strain CDC28, hits give low values
  normalized growth: 0.988
Locus YDL017W, strain CDC7, hits give low values
  normalized growth: 0.989
Locus YDL028C, strain MPS1, hits give low values
  normalized growth: 0.979
[3]
  normalized growth: 0.978
Locus YDL108W, strain KIN28, hits give low values
  normalized growth: 0.98
Locus YDL132W, strain cdc53, hits give low values
  normalized growth: 0.988
Locus YDL214C, strain PRR2, hits give low values
  normalized growth: 0.938
Locus YDR052C, strain DBF4, hits give low values
  normalized growth: 0.989
Locus YDR054C, strain cdc34, hits give low values
  normalized growth: 0.976
Locus YDR226W, strain ADK1, hits give low values
  normalized growth: 0.985
Locus YDR477W, strain SNF1, hits give low values
  normalized growth: 0.962
Locus YER123W, strain YCK3, hits give low values
  normalized growth: 0.9
Locus YER133W, strain GLC7, hits give low values
  normalized growth: 0.948
Locus YFL009W, strain cdc4, hits give low values
  normalized growth: 0.979
Locus YFL029C, strain CAK1, hits give low values
  normalized growth: 0.972
Locus YFR003C, strain YPI1, hits give low values
  normalized growth: 0.987
Locus YFR019W, strain FAB1, hits give low values
  normalized growth: 0.954
Locus YFR028C, strain CDC14, hits give low values
  normalized growth: 0.978
Locus YGR040W, strain KSS1, hits give low values
  normalized growth: 0.927
Locus YGR052W, strain FMP48, hits give low values
  normalized growth: 0.955
Locus YGR092W, strain DBF2, hits give low values
  normalized growth: 0.978
[6]
  normalized growth: 0.881
Locus YHR079C, strain IRE1, hits give low values
  normalized growth: 0.878
Locus YHR082C, strain KSP1, hits give low values
  normalized growth: 0.927
Locus YHR205W, strain SCH9, hits give low values
  normalized growth: 0.83
Locus YIL147C, strain SLN1, hits give low values
  normalized growth: 0.976
[15]
  normalized growth: 0.908
Locus YJL128C, strain PBS2, hits give low values
  normalized growth: 0.927
Locus YJL157C, strain FAR1, hits give low values
  normalized growth: 0.976
Locus YJR016C, strain ILV3, hits give low values
  normalized growth: 0.989
Locus YJR066W, strain TOR1 (second series), hits give low values
  normalized growth: 0.934
Locus YJR066W, strain TOR1, hits give low values
  normalized growth: 0.943
Locus YKL048C, strain ELM1, hits give low values
  normalized growth: 0.977
Locus YKL067W, strain YNK1, hits give low values
  normalized growth: 0.95
Locus YKL101W, strain HSL1, hits give low values
  normalized growth: 0.909
Locus YKL193C, strain SDS22, hits give low values
  normalized growth: 0.99
Locus YKL203C, strain TOR2, hits give low values
  normalized growth: 1.01
Locus YLR113W, strain HOG1, hits give low values
  normalized growth: 0.799 (active)
Locus YLR133W, strain CKI1, hits give low values
  normalized growth: 0.929
Locus YLR403W, strain SFP1, hits give low values
  normalized growth: 0.93
Locus YML070W, strain DAK1, hits give low values
  normalized growth: 0.905
Locus YMR001C, strain CDC5, hits give low values
  normalized growth: 0.97
Locus YMR205C, strain PFK2 (second series), hits give low values
  normalized growth: 0.945
Locus YMR277W, strain FCP1, hits give low values
  normalized growth: 0.991
Locus YNL006W, strain LST8, hits give low values
  normalized growth: 1
Locus YNL020C, strain ARK1, hits give low values
  normalized growth: 0.95
Locus YNL161W, strain CBK1, hits give low values
  normalized growth: 0.996
Locus YNL183C, strain NPR1, hits give low values
  normalized growth: 0.894
Locus YNL207W, strain RIO2, hits give low values
  normalized growth: 0.982
Locus YNL222W, strain SSU72, hits give low values
  normalized growth: 0.991
Locus YNL307C, strain MCK1 (second series), hits give low values
  normalized growth: 0.936
Locus YOL078W, strain AVO1, hits give low values
  normalized growth: 0.991
Locus YOL136C, strain PFK27, hits give low values
  normalized growth: 0.906
[16]
  normalized growth: 0.953
Locus YOR119C, strain RIO1, hits give low values
  normalized growth: 0.985
Locus YOR231W, strain MKK1, hits give low values
  normalized growth: 0.891
Locus YOR329C, strain SCD5, hits give low values
  normalized growth: 0.985
Locus YPL031C, strain PHO85, hits give low values
  normalized growth: 0.963
Locus YPL153C, strain RAD53, hits give low values
  normalized growth: 0.943
Locus YPL204W, strain HRR25, hits give low values
  normalized growth: 0.945
Locus YPL209C, strain IPL1, hits give low values
  normalized growth: 0.986
Locus YPL256C, strain CLN2, hits give low values
  normalized growth: 0.815 (active)
Locus YPR025C, strain CCL1, hits give low values
  normalized growth: 0.989
Locus YPR106W, strain ISR1, hits give low values
  normalized growth: 0.965
Locus YPR111W, strain DBF20, hits give low values
  normalized growth: 0.966
Strain NNK1, hits give low values
  normalized growth: 0.967
Strain TSCII, hits give low values
  normalized growth: 0.988

Reference: PubChem BioAssay AID1159580 (chemical genetic matrix, 2015)
